From PubChem BioAssay
Sm TGR block: qHTS Assay for the Inhibitors of Schistosoma Mansoni Peroxiredoxins; Schistosoma mansoni thioredoxin glutathione reductase (TGR), Q962Y6; purified TGR, DTNB reduction, TNB absorbance 405 nm; Potency, µM (series often up to 114 µM), without a hit: at the highest dose activity change, negative = inhibition, hits mostly inhibitors; hit rate 3% among 360,000; AID 485364, 2010; note: potency is the fitted concentration of half-maximal effect; % is set by controls: 0 for no effect and ±100 for the full control effect; nearly all actives have a fitted effect of over 60% in size
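Kinetic colorimetric format: TGR-catalysed, NADPH-driven DTNB reduction monitored via TNB absorbance. Enzyme dispensed at 20 nM; compound exposure 15 min at room temperature before reaction start.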
Giardia FBPA inh: qHTS Assay for Inhibitors of Fructose-1,6-bisphosphate Aldolase from Giardia Lamblia; A8B2U2; purified Giardia FBPA; Potency, µM (top dose mostly 59.6 µM), without a hit: at the top dose activity, negative = inhibition, hits mostly inhibitors; hit rate 0.71% among 290,000; AID 2451, 2010; note: potency is the fitted concentration of half-maximal effect; % is set by controls: 0 for no effect and ±100 for the full control effect; nearly all actives have a fitted effect of over 55% in size
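Giardia FBPA (40 nM reagent) was preincubated 10 min at RT with compound (up to 57.5 uM final), then substrate plus GAPDH/TPI/NAD/arsenate coupling system with diaphorase/resazurin was added; resorufin fluorescence (525/598 nm) was read after 20 min.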
CHX counter: Cycloheximide Counterscreen for Small Molecule Inhibitors of Shiga Toxin; cell reporter, cycloheximide protein synthesis inhibition counterscreen; max response, %; hit rate 12% among 300,000; in the data active = max response mostly above about 13%, no sharp cut-off; inactive = mostly below about 14%; note: read at 38.3 µM for the half of the compounds with a filed dose; 0% is about no effect
LmPK inh: qHTS Assay for Inhibitors of Leishmania Mexicana Pyruvate Kinase (LmPK). Potency, µM (titrated, usually from 57.5 µM), without a hit: at the highest dose activity change, negative = inhibition, usual class: inhibitors. hit rate 0.37% among 290,000. purified LmPK, Kinase-Glo ATP luminescence, 1 h. Q27686. AID 1721, 2009; note: potency is the fitted concentration of half-maximal effect; % is set by controls: 0 for no effect and ±100 for the full control effect
Target sequence (Q27686 whole entry, looked up): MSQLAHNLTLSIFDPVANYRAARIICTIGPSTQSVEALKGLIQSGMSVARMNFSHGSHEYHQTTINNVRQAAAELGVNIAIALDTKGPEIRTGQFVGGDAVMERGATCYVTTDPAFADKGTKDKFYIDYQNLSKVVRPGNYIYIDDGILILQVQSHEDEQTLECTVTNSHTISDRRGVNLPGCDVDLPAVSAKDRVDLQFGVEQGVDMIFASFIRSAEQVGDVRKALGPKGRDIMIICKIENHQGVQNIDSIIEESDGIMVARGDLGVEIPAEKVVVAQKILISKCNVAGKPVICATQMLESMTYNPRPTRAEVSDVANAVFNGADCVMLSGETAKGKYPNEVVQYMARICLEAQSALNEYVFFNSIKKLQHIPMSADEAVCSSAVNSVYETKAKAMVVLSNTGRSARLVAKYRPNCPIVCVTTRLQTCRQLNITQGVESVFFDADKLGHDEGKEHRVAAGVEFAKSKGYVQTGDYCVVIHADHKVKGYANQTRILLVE
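Screened at intermediate enzyme activity to detect both inhibitors and activators: LmPK at 0.1 nM, with a 0.5 nM enzyme column as activation reference. PEP 0.5 mM, ADP 0.1 mM; ATP detected by luminescence after 1 h.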
Shiga toxin inh: A qHTS for Small Molecule Inhibitors of Shiga Toxin; Vero cells, Shiga toxin protein synthesis inhibition reporter; inhibition, % at 38.7 µM; hit rate 9.2% among 290,000; AID 2315, 2010; in the data active = inhibition mostly above about 28%, no sharp cut-off; inactive = mostly below about 43%; note: 0% is about no effect
Tb PYK inh: qHTS of Trypanosoma Brucei Inhibitors | Potency, µM (titrated, usually from 76.8 µM), for the others: at the top dose activity, negative = inhibition, hits mostly inhibitors | AID 624173, 2012 | hit rate 0.12% among 410,000 | TbPYK enzyme, Kinase-Glo Plus ATP luminescence, 45 min; note: potency is the fitted concentration of half-maximal effect; % is set by controls: 0 for no effect and ±100 for the full control effect; nearly all actives have a fitted effect of over 50% in size
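Luminescent Kinase-Glo Plus end-point after 45 min room-temperature reaction of T. brucei pyruvate kinase started with 130 uM ADP (final). Buffer TEA 50 mM pH 7.2 with KCl, MgCl2, BSA, Tween-20; titration-based qHTS with fitted concentration-effect curves.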
* marks the source's active call; other numbers are inactive results; ? = inconclusive; · = not tested or not shown; [ ] = remark or other dose. Shown is part of a subset that was picked to be rich in hits. Unless noted, calls come from the whole dose curve; as a rule, active = well fitted curve in the direction sought with a large enough effect; inconclusive = small, poorly fitted or top-dose-only effect, or another doubt; inactive = no such curve, though single readings can be large; an effect the other way counts as inactive or inconclusive.

SMILES | Sm TGR block | Giardia FBPA inh | CHX counter | LmPK inh | Shiga toxin inh | Tb PYK inh
Nc1c(-c2ccccn2)cnn1-c1nc(-c2ccc(F)cc2)cs1 | 7% | 0% | 44* | 6% | 54 | 5%
COc1cccc2cc(C(=O)NC(C)C3CCCO3)c(=O)oc12 (centres undefined) | 3% | 2% | 45* | 3% | 63* | -15%
C(=N\Nc1nc2ccccc2[nH]1)/c1cccs1 | -17% | -2% | 69* | 14µM* | 124* | -5%
CCc1ccc(NC(=O)c2cccnc2)cc1 | 1% | -3% | 32* | -9% | 73* | -1%
Cc1ccccc1C(=O)NC1(C(F)(F)F)N=C(c2ccccc2)N(C2CCCCC2)C1=O (centres undefined) | 1% | · | · | · | · | -2%
Cc1ccc(NC2=C(NC(=O)c3ccccc3)C(=O)c3ccccc3C2=O)cc1Cl | 1.6µM* | ? | 2 | 7.1µM* | 0 | ?
Cc1ccc(NCC(=O)c2ccc(C)cc2)cc1 | 0% | -10% | 39* | -1% | 48* | 6%
Nc1nc2ccccc2nc1N | -2% | 0% | 14* | -10% | 28* | 3%
CCOc1ccc2c(c1)C(=NNC(=O)c1ccccn1)c1cc(OCC)ccc1-2 | · | · | · | · | · | 0%
COc1cccc2cc(C(=O)NCC3CCCO3)c(=O)oc12 (centres undefined) | -3% | 1% | 30* | -5% | 33 | 4%
CC(C)C[C@H](NC(=O)CNC(=O)[C@@H]1CCCN1C(=O)[C@H](CCCNC(=N)N)NC(=O)[C@H](CC(=O)O)NC(=O)[C@@H](NC(=O)[C@H](CC(N)=O)NC(=O)[C@@H](NC(=O)[C@H](CC(=O)O)NC(=O)CNC(=O)[C@@H](NC(=O)[C@@H](NC(=O)[C@H](C)NC(=O)[C@@H](N)CCC(N)=O)[C@@H](C)O)C(C)C)C(C)C)[C@@H](C)O)C(=O)N[C@@H](CC(C)C)C(=O)N[C@@H](CC(=O)O)C(=O)N[C@@H](CC(C)C)C(=O)N[C@@H](CCCCN)C(=O)O | · | 0% | -3 | · | 8 | ·
CCOc1cc(/C=C2\COc3ccccc3C2=O)ccc1OCC(=O)N(C)C | ? | 6% | -3 | 2% | -6 | -4%
O=C(Nc1ccc(NC(=O)C2CC2)cc1)c1ccco1 | 4% | 14% | 43* | -9% | 63* | 3%
COCCSc1nnc(NC(=O)C2CCCO2)s1 (centres undefined) | -5% | -2% | 24* | -10% | 91* | -1%
CCCNC(=O)CSc1nc2ccccc2nc1Cc1ccc(Cl)cc1 | 3% | · | · | · | · | 14%[15.4 µM]
O=C(Nc1ccccc1Cl)c1ccn[nH]1 | 3% | · | 20* | -7% | 110 | -7%
O=C1CC(N(O)c2ccccc2)C(=O)N1Cc1ccccc1 (centres undefined) | -3%[11.4 µM] | -5% | -6 | -2% | -11 | 0%
COc1ccc(C(=O)CNc2cccc(F)c2)cc1 | -20% | 4% | 50* | -4% | 87* | -9%
CC(=O)N1CCN(C(=O)c2oc3ccccc3c2C)CC1 | 1% | · | 0 | -12% | -27 | -1%
Cc1ccc(/C=C/C(=O)N2CC(=O)Nc3ccccc32)o1 | 8.9µM* | ? | 6 | -3% | 32 | ?
O=C(N[C@H]1C/C=C\C[C@H](CC(=O)N(CCO)Cc2ccccc2)C(=O)N[C@@H](c2ccccc2)COC1=O)OCC1c2ccccc2-c2ccccc21 | · | · | · | · | · | 3%
COc1ccc(OC)c(NC(=O)C2Cc3ccccc3CN2S(=O)(=O)c2ccc(F)cc2)c1 (centres undefined) | 4% | · | · | · | · | 0%
Cc1cccc(NC(=O)c2ccc(OCC3CCCO3)cc2)c1C (centres undefined) | 0% | 4% | 30* | -6% | 45* | -11%
COC1=C/C(=C/c2c(N)n3cc(C)sc3nc2=O)C=CC1=O | -17% | -21% | 42* | 0% | 45* | -2%
CCC1CCCCN1C(=O)CSc1nnc(-c2ccc(OC)c(OC)c2)o1 (centres undefined) | 4% | · | · | · | · | -4%
SMILES | Sm TGR block | Giardia FBPA inh | CHX counter | LmPK inh | Shiga toxin inh | Tb PYK inh
CC(=O)Nc1ccn(C2OC(C(COC(C)=O)NC(=O)C(CCCCNC(=O)OCc3ccccc3)NC(=O)OC(C)(C)C)C(OC(C)=O)C2OC(C)=O)c(=O)n1 (centres undefined) | · | 3% | 6 | · | -5 | ·
COc1ccccc1NC(=O)C1=C(C)Nc2nnnn2C1c1ccc(C(F)(F)F)cc1 (centres undefined) | 0% | · | · | · | · | -2%
CCN1C(=O)C(C)S/C1=N\S(=O)(=O)c1ccc(Cl)s1 (centres undefined) | 2%[11.4 µM] | 13% | -2 | 9% | -11 | 1%
N#Cc1ccccc1NC(=O)c1ccc2c(c1)OCCO2 | 0% | 0% | 31* | 0% | 99* | -2%
N#Cc1ccc(COC(=O)c2cc(=O)c3ccccc3o2)cc1 | -1% | -1% | 2 | 4% | -5 | -5%
CN(c1ccccc1)S(=O)(=O)c1ccc(C(=O)N2CCN(c3ccccc3)CC2)cc1 | · | · | · | · | · | 2%
Cc1ccc(S(=O)(=O)N2CCOCC2)cc1C(=O)OCCOc1cccc(Cl)c1 | 1% | · | · | · | · | 2%
NNC(=O)c1ccc(O)cc1O | 2% | -4% | 30* | -5% | 76* | 4%
Cc1ccc(NC(=O)CC2Nc3ccccc3NC2=O)cc1C (centres undefined) | -9% | · | · | · | · | -12%
C/C(CC(=O)Nc1ccc2c(c1)OCCO2)=N\NC(=O)c1ccccn1 | -6% | ? | 11 | -2% | 13 | 0%
CCN1CCn2c3c(c4cccc(C)c42)CCCC31 (centres undefined) | -4% | ? | -3 | -3% | -5 | -2%
COc1ccc(-c2cc(CCCC(=O)NCc3ccccn3)no2)cc1 | 0% | -6% | 34* | 1% | 21 | -1%
CCOc1ccc(CNC(c2ccccc2)c2ccccc2)cc1 | 35% | ? | -2 | 2% | 12 | 2%
CCc1c(C)c(C#N)c2nc3ccccc3n2c1Cl | 11µM* | 5% | 10 | 2% | -4 | ·
CN1CCN(c2ccc(NC(=O)COc3ccccc3Cl)cc2)CC1 | 2% | 1% | 26* | 1% | 76* | -3%
Cc1ccccc1C(=O)N/N=C/c1cccc2ccccc12 | 5% | -13% | 16* | 4% | 46* | -9%
CCOC(=O)N1CCN(Cc2c(O)ccc3ccccc23)CC1 | 0.28µM* | -6% | -7 | -3% | -7 | 4%
NS(=O)(=O)c1ccc(NC(=S)N2CCc3ccccc32)cc1 | -17% | · | 3 | -6% | -17 | -6%
Cc1ccc(CNC(=O)c2ccc(OCC3CCCO3)cc2)cc1 (centres undefined) | -10% | 5% | 15* | 1% | 16 | -7%
O=C1c2ccccc2C(=Cc2cccnc2)c2ccccc21 | · | · | · | · | · | 5%
Cc1nc(Nc2ccccc2)sc1C | -1% | -3% | 46* | 3% | 71* | ?
COc1ccccc1NC(=O)NNC(=O)CCc1ccccc1 | 1% | -1% | -3 | 0% | -7 | -2%
COc1ccc(CCN2CC(C(=O)N(C)CCOc3ccccc3)CCC2=O)cc1 (centres undefined) | -4% | · | 26* | 3% | 22 | 1%
CCOC(=O)C(C)/C(C)=N/NC(=O)c1cc2ccccc2cc1O (centres undefined) | -10% | -20% | 1 | 4% | -7 | -10%
